Screening results deposited in PubChem by several laboratories.
tim10-1 inh: inhibits growth of tim10-1 mutant yeast | S. cerevisiae tim10-1 ts strain growth, BacTiter-Glo, 24 h | AID 463190 | inhibition, % at 20 µM | 330,000 compounds, 2.2% hits;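 active = inhibition of at least 40%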;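 also: mutant grown at 25 °C; 0% = DMSO wells with yeast and 100% = wells holding no yeast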
TIM10 inh: TIM10 yeast growth inhibition. S. cerevisiae TIM10 strain growth, BacTiter-Glo luminescence, 24 h. inhibition, % at 10 µM. 330,000 compounds, 1.4% hits. AID 463195;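 active = inhibition of 40% or more at the single tested concentration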;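 also: wild-type TIM10 isogenic control strain grown at permissive 25 °C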
tim23-1 inh: tim23-1 yeast growth inhibition | S. cerevisiae tim23-1 growth, BacTiter-Glo luminescence, 24 h | 330,000 compounds, 1.3% hits | AID 463212 | inhibition, % at 20 µM;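 active = growth inhibition of the mutant yeast at or above 50%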;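 also: temperature-sensitive mutant grown at 25 °C; plate controls were DMSO-treated mutant yeast for no effect and medium wells lacking yeast for full effect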
PfHsp90 set2: inhibits growth of yeast expressing Plasmodium falciparum Hsp90 | S. cerevisiae expressing PfHsp90, BacTiter-Glo ATP, 48 h; yeast lacking PDR1 and PDR3 efflux regulators | inhibition, % at 9.4 µM | 310,000 compounds, 0.32% hits | AID 504621;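 active = every replicate shows inhibition above about 80%, whatever the replicate mean, limit read from the data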;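 also: 0% = DMSO neutral controls and 100% = 20 µM radicicol positive controls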
NLRP3 yeast inh: NALP3 inhibition in yeast; inhibition, % at 10 µM; AID 2825; 330,000 compounds, 0.39% hits; Yeast reconstituted NLRP3/ASC/caspase-1, beta-gal luminescence, 24 h;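 active = inhibition of 50% or more; inactive = inhibition below 50%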;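 also: plate controls were induced DMSO wells for no effect and uninduced yeast grown without galactose for full effect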
NALP3 yeast conf: NALP3 inhibition confirmation in yeast | shares compounds with NLRP3 yeast inh | yeast expressing human NALP3, luminescence | inhibition, % at 10 µM | 1,300 compounds, 81% hits | AID 435006; in the data active = inhibition above about 48%
Casp1 ASC ctr: active in yeast caspase-1-ASC counter-screen for NALP3 inhibitors; shares compounds with NLRP3 yeast inh; yeast expressing Caspase-1-ASC, luminescence counter screen; inhibition, % at 10 µM; 1,000 compounds, 66% hits; AID 488784
NALP3 retest: yeast NALP3 inhibition, confirmed on retest; shares compounds with NLRP3 yeast inh; inhibition, % at 10 µM; yeast expressing human NALP3, luminescence read-out; AID 488794; 1,000 compounds, 53% hits
* marks the source's active call; other numbers are inactive results. The list is not random: actives were taken first. Their share in the collection is about 3.7%. Rule as the data show it, unless noted: active = inhibition above about 50%; inactive = the rest.

For CC(NC(=O)c1ccccc1Br)c1ccc2c(c1)CCCC2 (stereo not given) the results were tim10-1 inh -20, TIM10 inh 6, tim23-1 inh 4, PfHsp90 set2 2, NLRP3 yeast inh 57*, NALP3 yeast conf 70*, Casp1 ASC ctr 52* and NALP3 retest 31.
O=c1cc(-c2ccc(O)cc2)oc2ccc3ccccc3c12 was read as tim10-1 inh 33, TIM10 inh 18, tim23-1 inh 49, PfHsp90 set2 8, NLRP3 yeast inh 61*, NALP3 yeast conf 81*, Casp1 ASC ctr 58* and NALP3 retest 54*.
COC(=O)c1ccccc1OCC(=O)NC1CCCCC1 was read as tim10-1 inh -32, TIM10 inh -11, tim23-1 inh 4, PfHsp90 set2 7, NLRP3 yeast inh 77*, NALP3 yeast conf 85*, Casp1 ASC ctr 89* and NALP3 retest 71*.
`CC(=O)Nc1ccc(S(=O)(=O)NCCC(=O)N2CCN(C(c3ccccc3)c3ccccc3)CC2)cc1` gave tim10-1 inh 5, TIM10 inh 10, tim23-1 inh 16, PfHsp90 set2 -4 and NLRP3 yeast inh 8.
Cc1ccc(O)c(C(=O)C=Cc2ccccc2)c1 was read as PfHsp90 set2 -8.
Screening CCc1nnc(NC=C2C(=O)OC(C)(C)OC2=O)s1 returned tim10-1 inh -9, TIM10 inh -9, tim23-1 inh 0, PfHsp90 set2 2 and NLRP3 yeast inh 11.
For O=C(Nc1ccccc1)Nc1cc(Cl)cc(Cl)c1 the results were tim10-1 inh -12, TIM10 inh 1, tim23-1 inh -8, PfHsp90 set2 -8, NLRP3 yeast inh 56*, NALP3 yeast conf 77*, Casp1 ASC ctr 68* and NALP3 retest 78*.
`O=C1CSC(=S)N1c1cccc(O)c1` gave tim10-1 inh 11, TIM10 inh 2, tim23-1 inh 35, PfHsp90 set2 20, NLRP3 yeast inh 92*, NALP3 yeast conf 93*, Casp1 ASC ctr 99* and NALP3 retest 96*.
For COc1ccc(-n2ncc(C(C)NS(=O)(=O)c3ccc(C)s3)c2C)cc1 (stereo not given) the results were tim10-1 inh 21, TIM10 inh 14, tim23-1 inh 25, PfHsp90 set2 -7 and NLRP3 yeast inh 8.
Screening Cc1cc(N)ncc1[N+](=O)[O-] returned PfHsp90 set2 -2.
O=C1C2CCCCN2C(=O)N1CCCCN1CCN(c2cccc(Br)c2)CC1 (stereo not given) was read as tim10-1 inh 8, TIM10 inh -11, tim23-1 inh 8, PfHsp90 set2 22 and NLRP3 yeast inh 21.
For Cc1cc(Cl)c2oc(C(=O)N(C)Cc3ccon3)c(C)c2c1 the results were tim10-1 inh 29, TIM10 inh -1, tim23-1 inh 42, PfHsp90 set2 -9, NLRP3 yeast inh 50*, NALP3 yeast conf 48*, Casp1 ASC ctr 41 and NALP3 retest 47.
CCc1nc(N2CCC3(CC2)OCCO3)c2nnn(Cc3ccccc3)c2n1 was read as tim10-1 inh -11, TIM10 inh -27, tim23-1 inh 25, PfHsp90 set2 -3 and NLRP3 yeast inh 19.
Cc1ccc2oc(/N=C(\N)NC(=O)C(C)(C)C)nc2c1 was read as tim10-1 inh 21, TIM10 inh 21, tim23-1 inh 4, PfHsp90 set2 5, NLRP3 yeast inh 71*, NALP3 yeast conf 58*, Casp1 ASC ctr 45 and NALP3 retest 47.
For CC(=O)Nc1cccc(NC(=O)c2cccc3cccnc23)c1 the results were tim10-1 inh 4, TIM10 inh -5, tim23-1 inh 9, PfHsp90 set2 5 and NLRP3 yeast inh 24.
Screening COc1ccc(Cl)cc1NC(=O)COC(=O)c1ccc(C)o1 returned tim10-1 inh 16, TIM10 inh 14, tim23-1 inh 15 and NLRP3 yeast inh 33.
`CCc1ccc(C(=O)NNc2ccc(C)c(Cl)c2)cc1` gave tim10-1 inh -11, TIM10 inh -13, tim23-1 inh 28, PfHsp90 set2 10, NLRP3 yeast inh 53*, NALP3 yeast conf 53*, Casp1 ASC ctr 46 and NALP3 retest 29.
Screening Cc1ccccc1OCc1nc(C#N)c(N2CCCC2)o1 returned tim10-1 inh 1, TIM10 inh -7, tim23-1 inh 13, PfHsp90 set2 15, NLRP3 yeast inh 71*, NALP3 yeast conf 81*, Casp1 ASC ctr 83* and NALP3 retest 71*.
`Cc1ccccc1OCC(=O)NCC(=O)N/N=C/c1ccc(Br)o1` gave tim10-1 inh 12, TIM10 inh 14, tim23-1 inh 15, PfHsp90 set2 -11 and NLRP3 yeast inh 11.
Screening CN=c1oc2ccc(Cl)cc2cc1C(N)=O returned tim10-1 inh 29, TIM10 inh 21, tim23-1 inh 23, NLRP3 yeast inh 51*, NALP3 yeast conf 46, Casp1 ASC ctr 17 and NALP3 retest 16.
`O=C(COc1ccc(F)cc1)Nc1cc(Cl)ccc1-n1cncn1` gave tim10-1 inh 0, TIM10 inh -5, tim23-1 inh 16, NLRP3 yeast inh 63*, NALP3 yeast conf 70*, Casp1 ASC ctr 56* and NALP3 retest 49.
Screening CC(C)=CCc1c(O)cc2oc3c(CC=C(C)C)c(O)c(O)c(CC=C(C)C)c3c(=O)c2c1O returned tim10-1 inh 13, TIM10 inh -4, tim23-1 inh 15, PfHsp90 set2 13, NLRP3 yeast inh 56*, NALP3 yeast conf 74*, Casp1 ASC ctr 51* and NALP3 retest 47.
For CN(c1ccc(F)cc1)S(=O)(=O)c1ccc(Cl)c(C(=O)OCC(=O)NC2CC2)c1 the results were tim10-1 inh -1, TIM10 inh -1, tim23-1 inh 14, PfHsp90 set2 8 and NLRP3 yeast inh 12.
`CCC(C(=O)OC)n1cnc2scc(-c3ccc(C)c(C)c3)c2c1=O` (stereo not given) gave tim10-1 inh 25, TIM10 inh 22, tim23-1 inh 41, PfHsp90 set2 -80, NLRP3 yeast inh 97*, NALP3 yeast conf 99*, Casp1 ASC ctr 99* and NALP3 retest 98*.
For CN(C)c1ccc(N=Nc2cccc3ccoc23)cc1 the results were tim10-1 inh 28, TIM10 inh 19, tim23-1 inh 20, PfHsp90 set2 -12, NLRP3 yeast inh 60*, NALP3 yeast conf 68*, Casp1 ASC ctr 45 and NALP3 retest 41.
Screening O=C(O)CCCC(=O)N1N=C(c2ccccc2)CC1c1ccc2nccnc2c1 (stereo not given) returned tim10-1 inh 13, TIM10 inh 2, tim23-1 inh 12, PfHsp90 set2 -20 and NLRP3 yeast inh 4.
For N#Cc1nc(COc2cccc(Cl)c2)oc1N1CCCC1 the results were tim10-1 inh 23, TIM10 inh -7, tim23-1 inh 20, PfHsp90 set2 0, NLRP3 yeast inh 51*, NALP3 yeast conf 65*, Casp1 ASC ctr 55* and NALP3 retest 44.
`Cc1cccc(NC(=S)N/N=C/c2cccc(O)c2)c1C` gave tim10-1 inh 24, TIM10 inh 31, tim23-1 inh 14, PfHsp90 set2 4 and NLRP3 yeast inh -1.
